Source: PubChem BioAssay (several laboratories)
BoNT A protease: BoNT A light chain protease inhibition. multiplex microsphere protease substrate cleavage, flow cytometry. inhibition, % at 10 µM. 360,000 tested, 0.17% active. AID 588499; further: plate controls were buffer without enzyme for full effect and enzyme alone for no effect
PriA SSB inh: inhibitors of Klebsiella pneumoniae PriA binding to SSB C-terminal tail | AlphaScreen SSBct-PriA binding, biotinylated peptide | inhibition, % at 33 µM | 430,000 tested, 0.6% active | AID 1272365; in the data active means inhibition mostly above about 37%, no sharp cut-off; inactive means mostly below about 20%;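 further: plate controls were negative control peptide for no effect and reference peptide for full effect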
Bead autofluor: flagged as autofluorescent in microsphere protease counterscreen; compound autofluorescence counterscreen, microsphere flow cytometry; hits give high values; fluorescence intensity (no concentration beside the values); 360,000 tested, 3.1% active; AID 624483; in the data active means fluorescence intensity above about 16000; inconclusive means no clear call, values can overlap the other calls
BoNT F protease: blocks Botulinum neurotoxin F light chain protease | Multiplex microsphere protease cleavage assay, flow cytometry | inhibition, % at 10 µM | 360,000 tested, 0.22% active; in the data active means inhibition above about 35%, passing the limit was not always enough; inconclusive means no clear call, values can overlap the other calls; further: plate controls were buffer without enzyme for full effect and enzyme alone for no effect
Anthrax LF inh2: anthrax lethal factor protease inhibition. multiplex microsphere protease cleavage assay, LF. inhibition, % at 10 µM. 360,000 tested, 0.12% active. AID 588501; further: plate controls were buffer without enzyme for full effect and enzyme alone for no effect
Target sequence (P15917 whole entry, looked up): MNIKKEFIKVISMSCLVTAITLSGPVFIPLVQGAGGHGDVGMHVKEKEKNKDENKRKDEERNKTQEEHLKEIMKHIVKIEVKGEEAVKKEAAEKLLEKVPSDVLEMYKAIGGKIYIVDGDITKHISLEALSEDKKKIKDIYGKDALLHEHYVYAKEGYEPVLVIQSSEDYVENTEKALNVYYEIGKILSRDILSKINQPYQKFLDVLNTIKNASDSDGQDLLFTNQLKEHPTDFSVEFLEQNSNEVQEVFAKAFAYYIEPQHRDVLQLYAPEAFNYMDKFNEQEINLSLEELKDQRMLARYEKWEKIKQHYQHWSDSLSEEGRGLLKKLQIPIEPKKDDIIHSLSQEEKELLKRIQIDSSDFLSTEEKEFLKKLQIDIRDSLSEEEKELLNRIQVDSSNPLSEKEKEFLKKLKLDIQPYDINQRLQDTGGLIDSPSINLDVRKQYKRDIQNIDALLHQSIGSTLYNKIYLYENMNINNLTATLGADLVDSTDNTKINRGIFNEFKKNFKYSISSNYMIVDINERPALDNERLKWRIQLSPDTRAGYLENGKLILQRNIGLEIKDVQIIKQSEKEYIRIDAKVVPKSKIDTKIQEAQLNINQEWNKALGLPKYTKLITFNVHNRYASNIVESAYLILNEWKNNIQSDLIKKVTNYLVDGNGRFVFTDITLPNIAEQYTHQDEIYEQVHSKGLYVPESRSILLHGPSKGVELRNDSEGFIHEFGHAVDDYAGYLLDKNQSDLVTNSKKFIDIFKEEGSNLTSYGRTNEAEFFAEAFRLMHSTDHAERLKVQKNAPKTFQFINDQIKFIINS
* = called active by the depositor; i = inactive; ? = inconclusive; · = no result given. Sampled rows, rich in hits. Any-hit rate of the full collection: about 3.1%. Unless noted, no stated cut-off is given here; in the data, active means inhibition above about 30%; inconclusive means no clear call, values can overlap the other calls; inactive means below that.

SMILES	BoNT A protease	PriA SSB inh	Bead autofluor	BoNT F protease	Anthrax LF inh2
O=C(Nc1c(F)cc(F)cc1Br)c1cccnc1	-1	2	23919*	-2	0
Cc1ccc(OCC(O)CN2CCN(CC(O)COc3ccc(C)cc3)CC2)cc1 (stereo unspecified)	-3	2	17745*	-5	0
COc1ccc(Cl)cc1C(=O)O/N=C(\N)c1ccccn1	-2	i	3904	?	33*
CCC(C)(C(=O)NC1CCCC1)N(Cc1ccco1)C(=O)c1ccccn1 (stereo unspecified)	0	5	6142	-4	2
CC(=O)c1cc(F)c(N2CCN(c3ccc([N+](=O)[O-])cc3F)CC2)cc1C	-2	-5	20270*	-4	-6
COc1ccc(C)cc1NCc1cccc(OC)c1OC	1	38	22091*	-2	-3
CS(=O)(=O)N(CC(=O)Nc1ccc2c(c1)OCCO2)Cc1ccccc1	2	-4	21816*	0	0
Cn1cccc1C(C#N)N1CCCCCC1 (stereo unspecified)	·	9	·	·	·
O=C(CSc1ccc(-c2ccccc2)nn1)N1CCCc2ccccc21	-2	-16	6974	-13	-6
Cn1cc(CC(=O)NCCN2CCN(S(C)(=O)=O)CC2)c2ccccc21	·	-2	·	·	·
CC(C)c1ccc(OCC(=O)NC(Cc2c[nH]c3ccccc23)C(=O)O)cc1 (stereo unspecified)	0	-11	4598	-1	1
N/C(=N\OC(=O)c1ccccc1Cl)c1ccccc1	?	·	22870*	0	-2
COc1ccc(/C=N/NC(=O)C2CCN(c3ncc(C(F)(F)F)cc3Cl)CC2)cc1	?	·	22271*	-1	-2
O=C(CSc1nc2[nH]ncc2c(=O)[nH]1)N1CCc2ccccc21	·	-12	·	·	·
CCc1cc(=O)[nH]c(SCC(=O)NC(C)(C)C)n1	·	-6	·	·	·
O=C(Cn1c(=O)nc(-c2ccccc2F)c2cc(Cl)ccc21)NCc1ccc2c(c1)OCO2	·	-28	·	·	·
CCOC(=O)C(=O)NCC(c1ccco1)S(=O)(=O)c1ccccc1 (stereo unspecified)	·	7	·	·	·
CCCCOC(=O)CCN1C(=O)/C(=C2\SC(=S)N(CCC(=O)OCCCC)C2=O)SC1=S	30*	3	2108	-1	15
COc1ccc(-n2c(Cn3nc(C(F)(F)F)cc3C)n[nH]c2=S)cc1	0	-9	2060	5	1
COc1ccc(OC)c(-c2c[n+](=O)c3c(n2[O-])CCCC3)c1	0	-19	6716	-2	-2
O=c1[nH]c(-c2ccccn2)nc(C(F)(F)F)c1Br	-4	83*	5012	-6	0
CCC(=O)N1CCc2cc(S(=O)(=O)NC(C(=O)NC(C)c3ccccc3)C(C)C)ccc21 (stereo unspecified)	-1	-23	4260	-5	2
Cc1nc2ccccn2c1C(=O)NCC1CCCN1c1nc2ccccc2o1 (stereo unspecified)	·	-6	·	·	·
Cc1ccc2c(CNCc3ccco3)cc(=O)oc2c1	0	3	23320*	0	-3
COc1cccc(-c2csc(-n3nc(C)cc3NC(=O)C34CC5CC(CC(C5)C3)C4)n2)c1	·	-12	·	·	·
SMILES	BoNT A protease	PriA SSB inh	Bead autofluor	BoNT F protease	Anthrax LF inh2
CN(C)C(=O)CSc1nnc(CCN)o1	-1	-1	22720*	1	0
C=CCNc1sc(C(=O)c2ccccc2)c(N)c1-c1nc2ccccc2s1	15	54*	5731	-17	-1
CCCC(=O)Nc1c2c(nn1-c1ccc(F)cc1)CS(=O)(=O)C2	-2	-4	2958	-32	-8
COC(=O)c1ccc(NC(=O)CCc2c(C)nc3ncnn3c2C)cc1	-1	-11	22498*	-3	0
COc1ccc(CNC(=O)N2CCC(COCc3ccc(F)cc3)CC2)cc1	·	23	·	·	·
COc1ccccc1Oc1ccccc1C(=O)O	1	-15	16152*	0	1
C(/C=C/c1ccccc1)=N/N1CCN(c2ccccc2)CC1	?	·	17556*	-10	-4
Cc1ccc(Cn2c(CN(C)Cc3ccccc3)nc3c2c(=O)n(C)c(=O)n3C)cc1	-1	-4	5955	-9	-4
C1CCC(Nc2nc(N3CCOCC3)nc(N3CCOCC3)n2)C1	·	-20	·	·	·
Cc1[nH]n(-c2ccc([N+](=O)[O-])cc2)c(=O)c1C=NCCN1CCN(C(=O)c2ccc(F)cc2)CC1	?	-9	20052*	-2	0
CCC(C)NS(=O)(=O)c1ccc(S(=O)(=O)N2CCCC3(CCCCC3)C2)cc1 (stereo unspecified)	2	-7	21732*	0	-5
COc1ccc(Oc2ccc3c(C(F)(F)F)cc(C(F)(F)F)nc3n2)cc1	?	-15	22263*	-2	0
O=C(CSc1nnc(Cc2ccccc2)o1)NCc1ccco1	1	2	21761*	1	-9
COc1ccccc1CCNC(=O)c1csc(Nc2ccc(S(C)(=O)=O)cc2)n1	·	6	·	·	·
Clc1ccc(CSc2ccc(-c3ccccn3)nn2)cc1	-2	-15	4754	-4	-3
O=C(O)CSCC(=O)Nc1ccccc1	-2	-8	16554*	-2	-1
O=C(OCC1OC2OC3(CCCCC3)OC2C2OC3(CCCCC3)OC12)c1ccccc1 (stereo unspecified)	0	-18	2421	-4	-1
O=C(Cc1ccccc1)NCCn1ccc2ccccc21	9	8	6292	6	8
COc1cc(C=NNC(=O)c2c(-c3c(Cl)cccc3Cl)noc2C)ccc1OCC(N)=O	·	2	·	·	·
CC1CCN(c2oc(Cc3cccc4ccccc34)nc2C#N)CC1	0	56*	2322	2	-7
CC(Nc1cc(N2CCN(C(=O)C(C)(C)C)CC2)ccc1[N+](=O)[O-])c1ccccc1 (stereo unspecified)	-2	41*	23558*	-6	-11
O=C(Nc1ccccc1N1CCCCC1)c1ccc(-c2cccc(Cl)c2)o1	-1	-21	9634	1	-5
COc1ccc(N2C(=O)CC(Nc3ccc(C)cc3)C2=O)cc1 (stereo unspecified)	?	-13	21164*	1	-5
COc1ccc(-c2c3c(nc4sc(C(=O)c5ccc6c(c5)OCO6)c(N)c24)CC(C)(C)CC3=O)cc1	·	-10	·	·	·
Cc1ccccc1C(N)C(=O)O (stereo unspecified)	·	-17	·	·	·
SMILES	BoNT A protease	PriA SSB inh	Bead autofluor	BoNT F protease	Anthrax LF inh2
Cc1ccc2nc(N3CCN(S(=O)(=O)c4ccc(C)c(Cl)c4)CC3)c(C#N)cc2c1	?	-2	21608*	12	13
O=C(Nc1cc(N2CCOCC2)ncn1)c1c(F)cccc1Cl	·	-13	·	·	·
NC(=NOC(=O)c1ccc(Cl)c(Cl)c1)c1cccnc1	·	-17	·	·	·
Cc1cc(C)c(C)c(OCc2nc(-c3cccnc3)no2)c1	2	-18	21478*	2	-4
CCOC(=O)c1cc2c(=O)n3ccccc3nc2n(C(C)C)c1=NC(=O)c1ccncc1	1	-3	4250	13	-1
COC(=O)c1ccsc1NC(=O)CC1SC(N2CCOCC2)=NC1=O (stereo unspecified)	·	-9	·	·	·
Cn1c(Cl)nc2c1c(=O)n(Cc1cccc(Br)c1)c(=O)n2C	0	-4	20509*	-1	0
COC(=O)c1ccc(NC(=O)CCc2csc(NC(=O)c3ccc[nH]c3=O)n2)cc1	·	4	·	·	·
Cc1cc(C)c(C#N)c(N2CCN(Cc3ccccc3)CC2)n1	0	-18	23816*	-2	-3
O=C(Cn1nc(C(F)F)cc1C(F)F)NNC(=S)Nc1ccc(Cl)cc1	-4	-4	23616*	-4	-1
CC(C)c1nc(-c2ccccn2)cs1	·	7	·	·	·
CC(=O)c1c(C)[nH]c(C(=O)NC2CCSc3c(F)cccc32)c1C (stereo unspecified)	·	88*	·	·	·
COc1cc(C(=O)Nc2ccccc2OC(F)(F)C(F)Cl)ccc1OC(F)F (stereo unspecified)	·	-47	·	·	·
CN1C(=O)c2cc(NS(=O)(=O)Cc3ccc(Cl)cc3)ccc2Oc2ccccc21	·	39	·	·	·
